Assay outcomes (PubChem BioAssay)
The list is not random: actives were taken first. Their share in the collection is about 3.3%.
PI5P4K alpha inh = blocks human PI5P4K alpha kinase activity; 1.2% of 330,000 active; max response, %; PI5P4Kalpha enzyme, ADP-Glo luminescence, 60 min; active compounds read low; P48426; AID 652105; active means max response of -50% or lower; inconclusive means between -30% and -50%; inactive means -30% or higher; further: value at the top dose of about 77 µM
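Quantitative HTS of the MLSMR library against PI5P4Kalpha with substrate. ATP added last at 5 microM final; room temperature, 60 minutes. Remaining ATP depleted, ADP converted and read as luminescence.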
WRN inhibitor = inhibitors of human WRN helicase. Potency, µM (top dose mostly 114 µM), without a hit: top-dose activity change, negative = inhibition, most hits filed as inhibitors. AID 651768. WRN helicase unwinding, fluorescent forked duplex, kinetic. 0.46% of 360,000 active. Q14191; further: potency means the concentration at half of the fitted maximal effect; nearly all actives have a fitted effect of over 55% in size
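WRN at 20 nM final preincubated with compound 15 min at room temperature; reaction started with 100 nM fluorophore/quencher forked duplex oligonucleotide and 2 mM ATP final. Unwinding followed kinetically by red fluorescence (ex 525, em 598 nm).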
USP1-UAF1 inh = blocks the human USP1/UAF1 deubiquitinase complex | 0.23% of 390,000 active | recombinant USP1/UAF1, Ub-Rhodamine cleavage fluorescence | AID 743255 | O94782 | Potency, µM (highest dose often 57.1 µM), without a hit: at the top dose activity change, negative = inhibition, actives largely listed as inhibitors; further: potency means the concentration at half of the fitted maximal effect; nearly all actives have a fitted effect of over 60% in size
Target sequence (O94782 whole entry, looked up): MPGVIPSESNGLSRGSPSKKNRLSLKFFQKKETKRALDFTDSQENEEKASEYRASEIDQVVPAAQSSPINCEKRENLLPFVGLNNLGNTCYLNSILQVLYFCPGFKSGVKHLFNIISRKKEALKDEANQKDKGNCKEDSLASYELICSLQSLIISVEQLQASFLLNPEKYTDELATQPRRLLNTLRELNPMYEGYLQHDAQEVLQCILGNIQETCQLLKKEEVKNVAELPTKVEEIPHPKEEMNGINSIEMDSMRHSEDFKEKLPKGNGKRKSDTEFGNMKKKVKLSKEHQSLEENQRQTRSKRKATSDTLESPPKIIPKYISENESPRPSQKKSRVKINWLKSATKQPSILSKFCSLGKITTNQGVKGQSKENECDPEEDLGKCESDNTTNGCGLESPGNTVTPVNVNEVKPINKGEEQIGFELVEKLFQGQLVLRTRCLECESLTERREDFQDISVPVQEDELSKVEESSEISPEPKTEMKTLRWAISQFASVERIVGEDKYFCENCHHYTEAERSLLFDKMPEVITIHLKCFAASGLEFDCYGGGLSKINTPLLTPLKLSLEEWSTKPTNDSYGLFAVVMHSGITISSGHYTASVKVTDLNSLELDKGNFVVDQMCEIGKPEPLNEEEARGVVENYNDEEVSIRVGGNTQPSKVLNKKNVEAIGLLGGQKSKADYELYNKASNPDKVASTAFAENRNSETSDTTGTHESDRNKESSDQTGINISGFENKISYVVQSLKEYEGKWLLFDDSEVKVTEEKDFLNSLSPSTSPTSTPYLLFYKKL
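High-throughput fluorogenic screen: 1nM USP1/UAF1 complex, Ub-Rho substrate 150nM final, 50mM HEPES pH 7.8 with 0.5mM EDTA, 0.1 mg/ml BSA, 1mM TCEP and 0.01% Tween-20.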
PLK1 PBD block = PLK1 (human) polo-box domain binding inhibition. P53350. Plk1 PBD binding of FITC phosphopeptide, fluorescence polarization. Potency, µM, without a hit: max response, negative = inhibition, actives largely listed as inhibitors. 2.8% of 360,000 active; further: potency means the concentration at half of the fitted maximal effect; series mostly up to about 57 µM; nearly all actives have a fitted effect of over 65% in size
USP2a inh = USP2a (human) protease inhibition; O75604; USP2 core, Ub-CHOP2 coupled fluorogenic reporter, 485/531; Potency, µM (doses to about 38.3 µM), for the others: at the top dose activity change, negative = inhibition, actives largely listed as inhibitors; 0.01% of 330,000 active; AID 463254;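 further: potency means the concentration at half of the fitted maximal effect; plate controls were DMSO wells for no effect and full inhibition by NEM control for full effect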
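USP2 core (10nM final) preincubated 30min RT with compound in 20mM Tris-HCl pH 8.0, 2mM CaCl2, 2mM beta-mercaptoethanol, 0.05% CHAPS; 25nM Ub-CHOP2 plus 25nM reporter substrate added, fluorescence (Ex485/Em531) read after 60min.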
ADP-Glo interf = interferes with ADP-Glo detection without enzyme present; shares compounds with PI5P4K alpha inh; ADP-Glo detection counter-screen, luciferase luminescence, no enzyme; Potency, µM (titrated, usually from 76.9 µM), inactives show at the top dose activity change, negative = inhibition, hits mostly inhibitors; 1,100 tested, under 10 active; AID 743285
The depositor's hits bear a star; ? = inconclusive; nt = no result given; [ ] = another dose, or the depositor's remark. Unless noted, the call rests on the fitted dose curve; in most records, active means well fitted curve in the direction sought with a large enough effect; inconclusive means small, poorly fitted or top-dose-only effect, or another doubt; inactive means no such curve, though single readings can be large; an effect the other way counts as inactive or inconclusive. Unless noted, on the % scale 0 is the no-effect control and ±100 the full control effect.

SMILES	PI5P4K alpha inh	WRN inhibitor	USP1-UAF1 inh	PLK1 PBD block	USP2a inh	ADP-Glo interf
COc1ccc2c3c(c(=O)oc2c1)C1O[C@](c2ccsc2)(Cc2cc(C#N)ccc21)O3	nt	nt	nt	nt	1.8%[7.66 µM]	nt
CCOC(=O)c1nnn(-c2ccccc2)c1C	-0.3	0.4%	-2.3%	-8.5%	0.4%	-1.4%
O=C(CN1CCCCCC1)Nc1cc(C(F)(F)F)ccc1Cl	3.1	0.2%	-5.8%	-3.5%	0.0%	nt
O=C(O)COc1ccccc1C(Nc1ccccn1)c1cc(Cl)c2cccnc2c1O (stereo unspecified)	-72.3*	?	-17.8%	2.67µM*	-1.6%	-1.2%
O=C(O)c1[nH]c2ccccc2c1C(c1c(F)cccc1Cl)c1c(C(=O)O)[nH]c2ccccc12	-4.8	-27.2%	-22.4%	?	-0.6%	nt
O=c1c(Cc2ccccc2)c(O)nc2n1CCS2	-55.3*	7.3%	-5.6%	-3.8%	2.3%	3.9%
COc1cccc(NC(=O)Cn2c(=O)n(Cc3nc(-c4ccccc4)no3)c(=O)c3ccccc32)c1	nt	nt	9.4%	nt	nt	nt
Cc1ccn2c(NC3CCCC3)c(-c3cccs3)nc2c1	-65.5*	-26.7%	?	4.23µM*	-1.2%	-4.8%
O=C(Nc1ccccc1C(=O)NC(Cc1c[nH]c2ccccc12)C(=O)O)c1ccco1 (stereo unspecified)	0.0	-16.1%	-17.7%	-6.6%	-0.5%	nt
COc1ccc2nc(-c3ccco3)c(-c3ccco3)nc2c1	-57.9*	44.7µM*	-15.1%	?	3.5%	-3.2%
Cc1cccc(-c2ccc3ncnc(NCc4cccc(F)c4)c3c2)c1	nt	nt	nt	nt	-4.3%	nt
Cc1cc([N+](=O)[O-])cc2c1NC(c1ccccn1)C1CC=CC21 (stereo unspecified)	-70.8*	-5.4%	-27.6%	?	1.0%	-4.4%
C[C@H](CO)N1C[C@H](C)[C@@H](CN(C)S(=O)(=O)c2ccc3c(c2)OCCCO3)OCc2cnnn2CCCC1=O	-61.3*	-3.5%	-17.3%	-13.7%	nt	-2.9%
COC(=O)c1ccccc1NC(=O)CN1CCC(n2nnc3cc(C(F)(F)F)ccc32)CC1	?	-27.7%	-10.2%	-5.8%	0.4%	4.2%
Cc1cccc(C2Nc3ccccc3C(=O)N2c2ccc(F)cc2)n1 (stereo unspecified)	0.6	1.2%	-7.3%	-7.8%	0.0%	1.9%
CN(C(=O)c1ccc(Br)o1)C1CCS(=O)(=O)C1 (stereo unspecified)	?	-4.3%	-8.1%	-5.2%	2.2%	4.4%
Nc1nc(N)c2c(ccc3c2ccn3Cc2cccc([N+](=O)[O-])c2)n1	-61.5*	-15.0%[57.1 µM]	nt	2.1%	nt	0.6%
O=C(NCc1ccccc1)C(c1ccccc1F)n1c(=O)c(-c2ccco2)nc2ccccc21 (stereo unspecified)	-63.6*	-5.8%	nt	?	nt	-5.3%
CCOC(=O)c1cc(-c2ccc(OC)cc2)n(CCC(=O)NCc2ccccc2OC)c1C	nt	nt	-10.4%	nt	nt	nt
Cc1c(C(=O)OCC(C)C)[nH]c2c1C(=O)CC(c1ccco1)C2 (stereo unspecified)	-55.7*	-16.8%[57.1 µM]	-15.1%	-10.3%	-0.3%	-13.3%
CCN(CC)C(=O)c1ccc(Oc2ccc([N+](=O)[O-])cc2Cl)cc1	3.8	-4.5%	-5.0%	-15.5%	-2.0%	nt
Cc1ccc(-c2csc(NC(=O)c3ccno3)n2)cc1	-53.2*	-25.2%[57.1 µM]	-20.4%	?	0.6%	-3.1%
O=C(c1cc(-c2ccc(O)cc2)on1)N1CCN(c2ccc(F)cc2)CC1	12.5	-4.5%	-21.2%	2.2%	-2.9%	nt
CCc1sc(C(=O)Nc2ccc3c(c2)OCO3)cc1C	-71.8*	-28.2%	-8.0%	-10.0%	-3.6%	5.4%
O=c1cc(CSc2ccc(Cl)cc2)nc2nc[nH]n12	-67.2*	-10.3%	2.4%	-5.8%	2.7%	-11.8%
SMILES	PI5P4K alpha inh	WRN inhibitor	USP1-UAF1 inh	PLK1 PBD block	USP2a inh	ADP-Glo interf
COc1ccc(C(C(=O)NC2CCCC2)N(C(=O)c2snc(C(N)=O)c2N)c2cccc(O)c2)cc1 (stereo unspecified)	-55.4*	-10.5%[11.6 µM]	-8.1%	?	0.6%	-4.1%
Cc1ccccc1CNC(=O)c1ccc2nc([C@@H]3O[C@H](CO)[C@H](O)[C@H](O)[C@H]3O)[nH]c2c1	-87.8*	5.5%	nt	-10.5%	nt	2.9%
Cc1ccc(C(=O)Oc2cc(-c3ccccc3)no2)cc1	-6.0	0.3%	-4.0%	-15.1%	4.8%	nt
Cc1ccc(CNc2ncnc3ccc(-c4ccc(CO)o4)cc23)o1	nt	nt	nt	nt	nt	4.6%
CCOc1ccccc1-n1c(SCC(=O)Nc2ccccc2C(=O)O)nc2ccccc2c1=O	-57.5*	-19.3%	2.3%	?	-7.7%	-5.6%
COc1ccc(CN(C)c2ccc(-c3nc(-c4ccc(OC)c(OC)c4)no3)cc2[N+](=O)[O-])cc1	nt	nt	-18.0%	nt	nt	nt
O=C1NC(=O)/C(=C\c2ccccc2OCc2ccccc2)S1	-3.9	-12.6%	?	?	3.4%	nt
NS(=O)(=O)c1ccc(-c2ccc(C=O)o2)cc1	-5.0	4.3%[57.1 µM]	-10.9%	-4.3%	7.7%	nt
COCCN1Cc2cc3cc(C)ccc3nc2SC1=Nc1ccc(OC)cc1	5.6	-7.1%	-27.6%	-1.2%	-1.4%	nt
CCN(CC)S(=O)(=O)c1nnc(NC(=O)COc2ccc(Cl)cc2)s1	nt	nt	-23.8%	nt	nt	nt
CC1(C)CC(=O)C/C(=N/Nc2nc3ccccc3s2)C1	-14.4	6.3%	-25.8%	-19.0%	1.3%	nt
Cc1ccc(S(=O)(=O)c2ccc(C)cc2)cc1	nt	1.1%	-11.7%	-2.4%	-2.3%	nt
Cc1c(Cl)cccc1NC(=O)CSc1ncccc1C(=O)Oc1ccccc1Cl	nt	nt	-26.2%	nt	nt	nt
Cc1ccc(-c2cc3c(n2-c2ccc(C(=O)O)cc2)CCCC3=O)cc1	-78.1*	-20.5%	-12.7%	3.6%	1.1%	-5.8%
CCOc1ccc(C(Nc2cccnc2)c2cc(Cl)c3cccnc3c2O)cc1 (stereo unspecified)	-68.2*	-4.6%	-25.2%	4.74µM*	-6.6%	-0.5%
Cc1c(C(=O)N2CCN(C(=O)c3ccccc3)CC2)oc2ccc(F)cc12	-53.5*	-17.9%	-26.0%	-7.1%	0.3%	2.6%
COc1ccc(-n2ncc3c(NC(C)(C)CO)ncnc32)cc1	nt	nt	-8.6%	nt	nt	nt
CC1CCC(C(=O)NC(C(=O)OCC(=O)c2ccc(Br)cc2)C(C)C)CC1 (stereo unspecified)	nt	nt	-17.2%	nt	nt	nt
COc1ccc(C(=O)NCc2ccc3c(c2)CCN3C(C)=O)c(OC)c1	nt	nt	-12.1%	nt	nt	nt
CC(=O)c1ccc(OCc2c(-c3ccccc3)nnn2CC(=O)NS(=O)(=O)c2ccccc2C)cc1	-50.7*	-6.0%	nt	-8.3%	nt	-3.6%
CCCCCNC(=O)C(c1cc2ccccc2o1)n1c(=O)c(-c2ccco2)nc2ccccc21 (stereo unspecified)	-108.3*	?	nt	7.52µM*	nt	-6.8%
Cc1ccc(C)c(C2=NNC(=NCc3ccccc3)SC2)c1	-65.5*	-24.7%	-13.9%	-24.1%	-2.0%	-3.2%
